# D3 ag: agonists of human D3 dopamine receptor; hit rate 0.58% among 410,000; P35462; max activation, %; AID 652048; D3R DiscoveRx beta-arrestin cells, luminescence, 90 min; in the data active means max activation above about 30%; further: 0% is about no effect
# Target sequence (P35462 whole entry, looked up): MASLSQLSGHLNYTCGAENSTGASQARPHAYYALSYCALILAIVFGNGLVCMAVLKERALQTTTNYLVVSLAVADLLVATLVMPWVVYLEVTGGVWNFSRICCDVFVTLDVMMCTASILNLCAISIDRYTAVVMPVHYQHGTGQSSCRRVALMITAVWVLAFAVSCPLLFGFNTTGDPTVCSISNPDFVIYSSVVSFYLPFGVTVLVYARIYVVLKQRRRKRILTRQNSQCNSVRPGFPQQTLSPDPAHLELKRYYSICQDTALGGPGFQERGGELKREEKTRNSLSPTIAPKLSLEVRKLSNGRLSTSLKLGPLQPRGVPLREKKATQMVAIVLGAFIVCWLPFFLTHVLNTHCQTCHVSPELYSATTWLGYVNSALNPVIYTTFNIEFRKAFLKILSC
#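 Cells at 1500/well, incubated overnight, then treated with pinned compounds (dopamine as control) for 90 min at 37 degrees C. DiscoveRx reagent added for 30 - 60 minutes at room temperature; luminescence read.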
# Integrin act MD: integrin-mediated muscular dystrophy alleviation activation | alpha7betagal myoblasts, beta-gal FDG fluorescence, 48 h | hit rate 0.064% among 350,000 | AID 624291 | Potency, µM (series often up to 38.3 µM), for the others: top-dose activation, actives largely listed as activators; active means well fitted activation curve with a large enough effect; inconclusive means small, poorly fitted or top-dose-only effect; inactive means no such curve, though single readings can be large or run the other way;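 further: potency means the concentration at half of the fitted maximal effect; 100% = response of the positive control SU9516; nearly all actives have a fitted effect of over 60% in size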
#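 Alpha7betagal+/- myoblasts (passage 13) were plated 16-24 hr, then exposed to compounds (1:260 dilution of DMSO stock) for 48 hours at 37C. After MPER lysis, β-galactosidase reporter activity was read as FDG fluorescence (ex 480/em 540) after 30 minutes.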
# DRD3 antagonist: antagonists of human D3 dopamine receptor; P35462; hit rate 2.5% among 360,000; AID 652054; max response, negative = inhibition, %; D3R cells, DiscoveRx beta-arrestin luminescence, antagonist mode; stronger effect = lower value; in the data active means max response below about -50%; inconclusive means no clear call, values can overlap the other calls; further: on the % scale 0 is the no-effect control and ±100 the full control effect
#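 Cells expressing the human receptor were seeded at 1500 cells/well, incubated overnight at 37 degrees C in 5% CO2, then exposed to library compounds with dopamine controls for 90 minutes at 37 degrees C before luminescent detection.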
# Numbers without * were called inactive; ? = inconclusive; . = not tested or not shown; ! = not active in a repeat. Compounds with a hit are over-represented: about 2.9% of the library has one in this group of screens.
SMILES,D3 ag,Integrin act MD,DRD3 antagonist
O=C(NCCCN1CCN(c2ccc(F)cc2)CC1)C1CCCN(c2ncnc3c2nc2n3CCCCC2)C1 (centres undefined),-11.2,0.0%,-55.1*
Cn1nc(-c2ccccc2F)c2cc(C(=O)N3CCN(c4ccc(F)cc4)CC3)sc21,14.6,.,.
Cc1cc(-c2ccc(N=Nc3c(S(=O)(=O)O)cc4cc(S(=O)(=O)O)cc(N)c4c3O)c(C)c2)ccc1N=Nc1c(S(=O)(=O)O)cc2cc(S(=O)(=O)O)cc(N)c2c1O,-23.9,.,.
Cc1nc2ccc(S(=O)(=O)NC(C(=O)NCc3ccc(Cl)cc3)C(C)C)cc2s1 (centres undefined),8.2,.,.
Clc1ccc2c(c1)C(N1CCNCC1)=Nc1ccccc1O2,-85.0,.,-117.4*
O=C(CN1C(=O)COc2ccccc21)NCCCN1CCOCC1,1.9,11.2%,-6.3
CCC1=C(c2ccc(C)cc2)S(=O)(=O)N=C1N1CCC(C(=O)NCc2ccccc2Cl)CC1,-9.2,.,.
CCOC(=O)CSc1ncnc2c1sc1nc(N3CCOCC3)c3c(c12)CCCC3,60.9*,4.8%,-4.0
CCCCN(C(=O)c1cccc(S(=O)(=O)N(C)c2ccc(C)cc2)c1)c1c(N)n(CCCC)c(=O)[nH]c1=O,0.7,25.4%,8.1
O=C(/C=C/c1ccccc1)c1ccc2c(c1)OCO2,-18.7,-50.0%,0.0
Cc1ccc(NC(=O)c2ccccc2)cc1,-4.8,17.3%,-17.4
Cc1cc([N+](=O)[O-])cc2c1-c1ncccc1C2=Nc1ccccc1,0.7,-6.1%,4.4
C=CCn1c(SCc2c(C)noc2C)nc2ccccc2c1=O,-11.0,1.7%,-20.1
Cc1cccn2c(=O)c(C=O)c(Cl)nc12,-25.5,-37.5%,-26.7
O=C(NCCc1ccc(F)cc1)C(=O)NCC(c1ccco1)S(=O)(=O)c1ccccc1 (centres undefined),12.8,.,.
COC(=O)[C@@]12C[C@@H](CC(=O)N3CCOCC3)C(=O)N(Cc3ccc4c(c3)OCO4)C1=CCC(C)(C)C2,35.0*,.,?
COc1ccc(S(=O)(=O)NCCCCCC(=O)O)cc1C(=O)O,17.3,-11.2%,3.7
CCN1CCN(C(=O)/C=C/c2ccc(C)cc2)CC1,-7.3,28.3%,-2.1
Cc1ccc(C(C)C)c(OCC(O)CN2CCN(c3ccccc3F)CC2)c1 (centres undefined),25.9,.,.
O=C(/C=C/c1ccc(-c2ccccc2)cc1)NCc1cccnc1,-7.9,0.9%,-4.3
CC(SC(C)C(=O)NN=Cc1cccc(Cl)c1)C(=O)NN=Cc1cccc(Cl)c1 (centres undefined),-3.6,10.6%,4.5
Cc1cccc(NC(=O)c2ccc(CN3CCc4ccccc4C3)cc2)c1C,-13.1,-41.9%,-78.3*
CC(=O)c1ccccc1C(=O)N1CCCC(CNC(=O)c2ccc(F)cc2)C1 (centres undefined),0.6,-2.4%,15.4
Clc1cnc(N/N=C/c2cccs2)c(Cl)c1,-6.6,7.9%,31.6
O=C(Nc1ccccc1C(=O)OCc1cc(=O)n2c3c(sc2n1)CCCC3)c1ccccc1,-7.3,.,.
SMILES,D3 ag,Integrin act MD,DRD3 antagonist
CC1CCCN(CCCNC(=O)c2ccc3c(c2)N(Cc2ccc(F)cc2)C(=O)c2ccccc2S3=O)C1 (centres undefined),-20.1,-76.6%,-81.7*
CCC(C)Sc1cccc(-c2nc3cc(C)ccn3c2NCc2ccccc2)c1 (centres undefined),76.7*,-47.8%,39.2
Clc1ccccc1N1CCN(Cc2c[nH]c3ccccc23)CC1,-28.8,-32.4%,-78.1*
COc1ccc(C(O)(CCN2CCCCC2)C2CCCCC2)cc1 (centres undefined),-41.1,-63.3%,-52.5*
CCc1cc(SC#N)cc(C)c1NC(=O)CCl,-6.8,-13.0%,-56.3*
CCOc1ccc(NC(=S)N2CCCN(Cc3cccc(Cl)c3)C2)cc1,-13.1,-50.6%,-73.6*
O=C(NCc1cccc(F)c1)c1ccccc1NC(=O)c1nsc2ccccc12,-15.6,.,.
Cc1cccc(C)c1NC(=O)N1CCC(n2c(=O)[nH]c3ccccc32)CC1,-1.5,-12.5%,30.4
CCc1cccc(NS(=O)(=O)c2ccc3c(c2)NC(=O)CO3)c1,4.7,-1.3%,5.5
COc1ccc(-c2sc3ccc(N4CCOCC4)cc3c2C#CCO)cc1,6.2,-39.3%,29.0
Cc1cnc(CN(C)C(=O)c2ccc3oc(Cc4ccccc4)nc3c2)[nH]1,-6.3,5.2%,-14.4
CCOc1ccccc1C(=O)N1CCN(c2cccc(Cl)c2)CC1,-19.5,0.3%,8.2
O=C(Nc1nc2ccccc2n1Cc1ccc(Cl)cc1)c1ccco1,-1.8,21.2%,-60.0*
O=C(COC(=O)c1cccc(S(=O)(=O)NCc2ccccc2)c1)NC1CC1,7.6,12.9%,6.5
COc1c(Cl)cc(Cl)cc1C(=O)Nc1ccc(NC(=O)c2cccs2)cc1,-10.7,-5.8%,7.3
CC1CCCN(CCCNC(=O)c2coc3nc4ccccc4nc23)C1 (centres undefined),-7.5,-13.8%,0.0
CCCNC(=O)NC(=O)CSc1nc2cc(C(=O)OC)ccc2c(=O)n1-c1ccccc1,-6.1,6.5%,0.0
Cc1noc(C)c1S(=O)(=O)Nc1ccc2c(c1)C(=O)N([C@H](C)CO)C[C@H](C)[C@@H](CN(C)C(=O)Nc1ccc(C(F)(F)F)cc1)O2,-15.4,6.4%,-1.6
CN(C)CC/C=C1\c2cc(Cl)ccc2Sc2cc(F)c(F)cc21,-18.4,-72.2%,-104.4*
Cn1c(CSc2nc3ccccc3s2)nc2ccccc21,-3.6,4.5%,0.0
O=C(NCCN1CCC(n2c(=O)[nH]c3ccccc32)CC1)c1cccnc1,-11.5,.,-17.3
O=C(CCN1CCN(c2ccc(F)cc2)CC1)Nc1ccc(F)cc1,-20.9,-21.2%,-81.5*
COc1ccc2c(c1)CCc1c(C(=O)NC3CCCCC3)noc1-2,34.8*,-20.7%,27.8
CN(c1ccccc1)S(=O)(=O)c1nnc(NC(=O)c2ccco2)s1,-10.0,-28.3%,18.4
O=c1cc(C(F)(F)F)c2sc(N3CCCCC3)nc2[nH]1,2.3,10.9%,-57.4*
SMILES,D3 ag,Integrin act MD,DRD3 antagonist
CCC(Sc1ccc2nnc(-c3ccc(F)cc3)n2n1)C(=O)OC (centres undefined),-17.6,16.0%,-75.0*
CCCN(CCC)CCCNC(=O)c1cc2cc3ccc(OC)cc3nc2o1,11.4,-53.3%,?
O=c1ccn([C@@H]2O[C@H](CNCc3ccccc3)[C@@H](O)[C@H]2O)c(=O)[nH]1,-2.1,.,-0.8
CCN(CC)S(=O)(=O)c1ccc(Cl)c(NC(=O)c2ccc(C#N)cc2)c1,-0.6,1.9%,-2.7
C[C@H](CO)N1C[C@H](C)[C@H](CN(C)Cc2ccncc2)Oc2ncc(C#CC3CC3)cc2C1=O,1.6,4.9%,-55.6*
Cc1ccc(NC(=O)C2CCN(c3nnc(C)c4c(C)n(-c5ccccc5)nc34)CC2)c(Cl)c1,-4.7,.,.
CC(C)Cn1c(=S)[nH]c2ccccc2c1=O,1.1,3.6%,3.6
CCOc1ccccc1OCC(=O)Nc1ccc2[nH]c(=O)[nH]c2c1,-2.0,-0.6%,3.0
OCCN1CCN(c2nc(NCc3ccco3)c3ccccc3n2)CC1,-20.2,4.9%,-81.7*
CCCN1/C(=C2/SC(=S)N(CC)C2=O)C=Cc2ccccc21,-6.8,3.7%,-29.6
O=C(CCl)Nc1c(C(=O)Nc2ccc3c(c2)OCCO3)oc2ccccc12,-1.9,-61.3%,-0.7

# Assay outcomes: PubChem, National Center for Advancing Translational Sciences (NCATS)
